Growth data for 13 compounds are collected here from PubChem BioAssay (NCI).

This is part of a sample that, as a whole, favours compounds with a hit. Of some 83,000 tested, about 20% had one in any assay.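 Single-concentration screen, 48 h exposure, 96-well plates. Endpoint: percent growth. Below 10 = active.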 Values without a mark were called inactive. Active and inactive are the calls of the source.

Some test systems named below: SR leukemia; RPMI-8226 leukemia; OVCAR-8 ovarian; OVCAR-5 ovarian; OVCAR-4 ovarian; SK-OV-3 ovarian; IGROV1 ovarian; OVCAR-3 ovarian; HS 578T breast; NCI/ADR-RES ovarian.
Holding throughout (test): NCI-60 one-dose screen, 48 h (100 = growth as untreated, 0 = no growth, -100 = all killed)
Holding throughout (conditions): 10 µM

Take `CC1CCCC(C(=O)O)C1C(=O)O` (stereo not given): the growth in the assay with SR leukemia is 98.9%; with RPMI-8226 leukemia it was 94.1%; with OVCAR-8 ovarian, 94.4%; with OVCAR-5 ovarian, 99.8%; in the assay with OVCAR-4 ovarian, 103%; in the assay on SK-OV-3 ovarian, 90.4%. The growth in the assay on IGROV1 ovarian is 106%; in the assay on OVCAR-3 ovarian it was 110%; with HS 578T breast, 95.4%; with NCI/ADR-RES ovarian it was 102%.

For the compound `C/C=C/C1=CN2C(=O)c3cc(OC4OC(C)C(NC)C(C)(O)C4O)c(C)c(O)c3N=C[C@@H]2C1` (stereo not given in full), the growth was 0.588% (active) in the assay on SR leukemia; 7.45% (active) in the assay on RPMI-8226 leukemia; 9.18% (active) with OVCAR-8 ovarian; -1.31% (active) in the assay with OVCAR-5 ovarian; 6.69% (active) with OVCAR-4 ovarian; 1.76% (active) in the assay with SK-OV-3 ovarian. Also, the growth is -22.7% (active) in the assay with IGROV1 ovarian, -4.33% (active) with OVCAR-3 ovarian, -11.6% (active) in the assay on HS 578T breast and -6.18% (active) in the assay on NCI/ADR-RES ovarian.

Regarding `O=C1CSC(=S)N1/N=C/c1ccc(Cl)s1`, the growth is 98.2% with SR leukemia; 97.4% in the assay on RPMI-8226 leukemia; 106% in the assay on OVCAR-8 ovarian; 97.6% in the assay with OVCAR-5 ovarian; 119% in the assay with OVCAR-4 ovarian; 92.6% with SK-OV-3 ovarian. Besides, the growth in the assay on IGROV1 ovarian is 100%; in the assay on OVCAR-3 ovarian, 104%; in the assay on HS 578T breast, 112%; in the assay on NCI/ADR-RES ovarian, 97.5%.

As for `COc1cc(C(=O)/C(C)=C/c2c[nH]c3ccccc23)cc(OC)c1OC`, the growth with SR leukemia was 17.1%; in the assay with RPMI-8226 leukemia it was 49.9%; in the assay on OVCAR-8 ovarian it was 20.3%; in the assay with OVCAR-5 ovarian, 53.3%; in the assay with OVCAR-4 ovarian it was 50.1%; in the assay on SK-OV-3 ovarian, 29.9%. The growth is 18.8% in the assay with IGROV1 ovarian, -8.19% (active) in the assay on OVCAR-3 ovarian, 44.9% with HS 578T breast and 5.38% (active) with NCI/ADR-RES ovarian.

As for `Cc1ccc(S(=O)(=O)N/N=C2\CCCc3ccccc32)cc1`, the growth is 110% with SR leukemia; 94.3% in the assay on RPMI-8226 leukemia; 95.2% in the assay with OVCAR-8 ovarian; 90% with OVCAR-5 ovarian; 95.8% with OVCAR-4 ovarian; 111% in the assay with SK-OV-3 ovarian. Besides, the growth in the assay on IGROV1 ovarian was 113%; in the assay with OVCAR-3 ovarian, 113%; in the assay with HS 578T breast, 95%; in the assay with NCI/ADR-RES ovarian, 96.7%.

`Clc1ccc(/C=C2\CCCC3C2=Nc2ccccc2NC3c2ccc(Cl)cc2)cc1` (stereo not given): the growth in the assay with SR leukemia was 21.5%; in the assay on RPMI-8226 leukemia, -16% (active); in the assay with OVCAR-8 ovarian it was 65.8%; with OVCAR-5 ovarian, 93.8%; with OVCAR-4 ovarian, 79.5%; in the assay on SK-OV-3 ovarian, 70.9%. Moreover, the growth in the assay on IGROV1 ovarian is 83.1%; in the assay on OVCAR-3 ovarian it was 67%; in the assay with HS 578T breast, 102%; with NCI/ADR-RES ovarian it was 99.4%.

With `COc1cc(/C=C/c2cc(/C=C/c3ccc(O)c(OC)c3)[nH]c(=O)n2)ccc1O`, the growth was 27.2% in the assay on SR leukemia; 62.5% in the assay with RPMI-8226 leukemia; 58.7% in the assay on OVCAR-8 ovarian; 102% with OVCAR-5 ovarian; 54% in the assay with OVCAR-4 ovarian; 71.6% with SK-OV-3 ovarian. In addition, the growth in the assay on IGROV1 ovarian is 93.1%; in the assay on OVCAR-3 ovarian, 59.3%; in the assay on HS 578T breast it was 53.9%; in the assay with NCI/ADR-RES ovarian it was 90.7%.

Consider `CCCCCC(=O)O[C@]1(C(C)=O)CCC2C3CCC4=CC(=O)CC[C@]4(C)C3CC[C@@]21C` (stereo not given in full), for which the growth was 2.49% (active) with SR leukemia; -12.4% (active) with RPMI-8226 leukemia; 24.4% with OVCAR-8 ovarian; 74% in the assay with OVCAR-5 ovarian; 18.4% in the assay with OVCAR-4 ovarian; 64.3% with SK-OV-3 ovarian. Further, the growth is 33.4% in the assay with IGROV1 ovarian, 7.34% (active) with OVCAR-3 ovarian, 54.9% in the assay on HS 578T breast and 12.9% in the assay on NCI/ADR-RES ovarian.

As to `NC1=CC(=O)C(=O)c2cccnc21`, the growth was 86% with SR leukemia; 73.8% in the assay with RPMI-8226 leukemia; 76% in the assay with OVCAR-8 ovarian; 101% with OVCAR-5 ovarian; 91.8% with OVCAR-4 ovarian; 93.9% in the assay with SK-OV-3 ovarian. In addition, the growth in the assay on IGROV1 ovarian is 76.7%; in the assay with OVCAR-3 ovarian it was 84%; in the assay on HS 578T breast, 77.5%; with NCI/ADR-RES ovarian it was 82.7%.

On to `C[C@]12CC[C@@H]3c4ccc(OS(=O)(=O)O)cc4CC[C@H]3[C@@H]1CC[C@@H]2NS(=O)(=O)c1ccc(-c2ccccc2)cc1`, for which the growth with SR leukemia is 38.6%; with RPMI-8226 leukemia, 32.4%; with OVCAR-8 ovarian, 67.6%; in the assay on OVCAR-5 ovarian, 113%; in the assay with OVCAR-4 ovarian it was 66.9%; in the assay with SK-OV-3 ovarian it was 91.6%. Moreover, the growth with IGROV1 ovarian was 70.4%; with OVCAR-3 ovarian it was 52.6%; with HS 578T breast, 89.3%; with NCI/ADR-RES ovarian, 58.5%.

`Cc1cc(CSc2ccccc2C(=O)N2CC=C(c3ccccc3)CC2)on1`: the growth was 85.3% in the assay on SR leukemia; 84.9% with RPMI-8226 leukemia; 111% with OVCAR-8 ovarian; 87.3% with OVCAR-5 ovarian; 89.2% in the assay on OVCAR-4 ovarian; 107% in the assay with SK-OV-3 ovarian. The growth was 92.2% in the assay on IGROV1 ovarian, 107% in the assay with OVCAR-3 ovarian, 100% in the assay with HS 578T breast and 90.7% with NCI/ADR-RES ovarian.

`CNC(=O)c1cn2c3c(c(N4CCN(C)CC4)c(F)cc3c1=O)OC[C@@H]2C`: the growth in the assay with SR leukemia was 90.6%; with RPMI-8226 leukemia, 96.3%; in the assay with OVCAR-8 ovarian, 106%; with OVCAR-5 ovarian it was 105%; with OVCAR-4 ovarian it was 94.1%; with SK-OV-3 ovarian, 102%. Further, the growth in the assay on IGROV1 ovarian was 111%; in the assay on OVCAR-3 ovarian it was 107%; in the assay on HS 578T breast, 101%; with NCI/ADR-RES ovarian it was 102%.

As to `CC[C@@H](C(=O)[C@H](C)[C@H](O)[C@@H](C)[C@H]1O[C@H]([C@@H](CC)C(=O)O)CC[C@H]1C)C1O[C@]2(C=C[C@@H](O)[C@]3(CC[C@@](C)([C@H]4CC[C@](O)(CC)[C@H](C)O4)O3)O2)[C@H](C)C[C@@H]1C` (stereo not given in full), the growth in the assay with SR leukemia is 22.5%; in the assay on RPMI-8226 leukemia it was -7% (active); with OVCAR-8 ovarian it was 49.1%; with OVCAR-5 ovarian, 41.9%; in the assay on OVCAR-4 ovarian it was 43.4%; with SK-OV-3 ovarian it was 42.5%. In addition, the growth was 41.1% with IGROV1 ovarian, 25.8% with OVCAR-3 ovarian, 21.9% in the assay on HS 578T breast and 44% in the assay on NCI/ADR-RES ovarian.
